# Bioassay records from PubChem.
# PLC-beta3 inh: inhibitors of human phospholipase C beta3. Q01970. Purified PLC-beta3, fluorogenic substrate, fluorescence. inhibition, % at 12.2 µM. actives 0.18% (n = 370,000). AID 720704; in the data active = inhibition above about 11%;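 note: 0% = median of compound wells on plate and 100% = full blocker control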
# ADAM17 inh: inhibitors of human ADAM17 | inhibition, % at 6.95 µM | recombinant ADAM17, EDANS/DABCYL FRET peptide cleavage | actives 0.83% (n = 370,000) | P78536;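 active = inhibition above the mean of compounds lying between control limits plus 3 SD, set per campaign, cut at about 8.5% in these data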;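 note: 0% = DMSO-only wells as the low control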
# PLC-gamma1 inh: PLC-gamma1 (human) inhibition, primary screen. purified PLC-gamma1, fluorogenic substrate, fluorescence. P19174. inhibition, % at 12.2 µM. actives 0.84% (n = 370,000). AID 720700; in the data active = inhibition above about 9.5%
# ADAM10 inh: inhibits human ADAM10; O14672; recombinant ADAM10, EDANS/DABCYL FRET peptide cleavage, 3 h; inhibition, % at 7 µM; actives 0.62% (n = 370,000);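 active = inhibition above a per-campaign cutoff equal to the mean of compounds falling between control-based bounds plus 3 SD, cut at about 20% in these data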;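 note: 0% = DMSO wells while the 100% control is not disclosed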
# Target sequence (O14672 214-748 limits assumed): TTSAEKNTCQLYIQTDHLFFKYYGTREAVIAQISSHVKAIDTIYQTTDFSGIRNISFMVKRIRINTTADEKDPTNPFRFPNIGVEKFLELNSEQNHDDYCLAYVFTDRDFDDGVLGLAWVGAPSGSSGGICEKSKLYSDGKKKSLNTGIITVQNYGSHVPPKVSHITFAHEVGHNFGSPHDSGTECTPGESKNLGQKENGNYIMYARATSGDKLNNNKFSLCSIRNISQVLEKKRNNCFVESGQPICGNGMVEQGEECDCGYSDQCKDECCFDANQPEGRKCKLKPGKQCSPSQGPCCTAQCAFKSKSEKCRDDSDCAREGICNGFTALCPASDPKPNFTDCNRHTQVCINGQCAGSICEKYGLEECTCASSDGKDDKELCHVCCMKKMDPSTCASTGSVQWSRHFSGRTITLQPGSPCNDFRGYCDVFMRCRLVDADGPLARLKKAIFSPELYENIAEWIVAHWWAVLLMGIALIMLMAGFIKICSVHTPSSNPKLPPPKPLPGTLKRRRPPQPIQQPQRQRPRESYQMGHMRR
# KLK7 zymogen act: activates the human kallikrein-7 zymogen; purified proKLK7, EDANS-DABCYL substrate fluorescence; 100% is mature enzyme control, 0% vehicle; activation, % at 7 µM; actives 0.9% (n = 370,000); AID 652039;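 active = activation above the mean of all tested compounds plus 3 SD, computed per campaign excluding outliers beyond control limits, cut at about 13% in these data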
# ADAM10 confirm: human ADAM10 inhibition, confirmation; shares compounds with ADAM10 inh; ADAM10 QFRET peptide cleavage, EDANS fluorescence; inhibition, % at 6.95 µM; actives 1% (n = 2,100);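 active = inhibition above about 20% chosen separately for each screening run, limit read from the data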;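 note: 0% = DMSO wells and 100% = marimastat wells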
# ADAM17 ctr: counter-screen for ADAM10 exosite inhibitors: inhibitors of human ADAM17. shares compounds with ADAM10 inh. ADAM17 QFRET peptide cleavage, EDANS fluorescence. inhibition, % at 6.95 µM. actives 0.5% (n = 2,100). AID 743214;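 active = mean triplicate inhibition above the solvent-only control wells' mean plus 3 SD, cut at about 12% in these data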;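 note: 0% = DMSO wells and 100% = marimastat wells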
# ADAM10 counter: counter-screen for ADAM17 exosite inhibitors: inhibitors of human ADAM10; shares compounds with ADAM17 inh; recombinant ADAM10, EDANS/DABCYL FRET peptide cleavage, 3 h; inhibition, % at 6.95 µM; actives 47% (n = 2,900);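 active = mean inhibition over the triplicate runs exceeds the activity threshold set in the earlier primary screen, cut at about 20% in these data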;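 note: 0% = DMSO wells and 100% = marimastat wells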
# ADAM17 confirm: human ADAM17 inhibition, confirmation; shares compounds with ADAM17 inh; recombinant ADAM17, EDANS/DABCYL QFRET peptide cleavage; inhibition, % at 6.95 µM; actives 65% (n = 2,900); AID 743257;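 active = mean inhibition across replicates above the hit cutoff set in the primary screen, cut at about 8.5% in these data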;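 note: 0% = DMSO wells and 100% = marimastat wells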
# Numbers without * were called inactive; i = inactive; nt = no result given; ! = not confirmed by another sample. Most compounds without a hit are left out; they make up all but 2.9% or so of the library.
SMILES,PLC-beta3 inh,ADAM17 inh,PLC-gamma1 inh,ADAM10 inh,KLK7 zymogen act,ADAM10 confirm,ADAM17 ctr,ADAM10 counter,ADAM17 confirm
Cc1ccc(NC(=O)c2cc3c(s2)CCCC3)cc1S(=O)(=O)Nc1ccccc1Cl,-42,16*,-31,25*,-3,52*,15*,22*,15*
COC(=O)[C@]12C[C@H](CC(=O)NCc3cccc(C(F)(F)F)c3)C(=O)N(CCc3ccc(OC)c(OC)c3)C1=C[C@H](C(C)C)O[C@@H]2C1CC1,1,13*,1,22*,0,0,0,22*,8.9*
Oc1ccc(-c2nn[nH]n2)c2cccnc12,-12,-2,-6,-6,nt,nt,nt,nt,nt
CC(=O)NC12CC3CC(C1)CC(C(=O)N(C)CC(=O)Nc1ccccc1Cl)(C3)C2,0,1,4,0,0,nt,nt,nt,nt
COc1ccc(NC(=O)c2cc(S(=O)(=O)N(Cc3ccccc3)c3ccccc3)ccc2Cl)cn1,-1,9.6*,0,20*,0,9,2,23*,12*
CCOC(=O)Nc1ccc2c(c1)N(C(=O)OCCN(C)C)c1ccccc1CC2,-30,-11,-26,51*!,0,2,0,nt,nt
Cc1ccc(C)c(NC(=O)CN2C(=O)CCSc3ccccc32)c1,2,6,2,-5,1,nt,nt,nt,nt
O=C(c1ccc(C(F)(F)F)cc1)N1CCC(=O)N(C(COCc2ccc(Cl)cc2)Cc2ccccc2)CC1 (stereo not given),4,9.9*,0,20*,1,4,2,14,8.7*
CC(=O)C1(C(=O)NCc2ccccc2)CC(c2ccccc2C(F)(F)F)=NO1 (stereo not given),1,-6,-1,0,0,nt,nt,nt,nt
COc1ccc(CN2C[C@]3(C=C(C)Cn4c(=O)n(-c5ccccc5)c(=O)n43)N=C2NC(=O)c2ccccc2)c(OC)c1,-9,-1,-7,9,0,nt,nt,nt,nt
COc1cccc(CN2C(=O)c3ccccc3S2(=O)=O)c1,-7,-2,3,-4,0,nt,nt,nt,nt
Cc1ccc(S(=O)(=O)N(C)C)cc1NC(=S)NNC(=O)C1CC1,3,-2,1,20*,0,0,0,nt,nt
COc1ccc(C2=Nc3ccccc3N(C(=O)c3ccncc3)C2C(=O)NC(C)C)cc1 (stereo not given),-68,-2,-44,-11,2,nt,nt,nt,nt
CC[C@@H](CCCc1ccc(F)cc1)CN(Cc1ccc(OC)cc1)S(=O)(=O)c1ccc(C)cc1,-4,-4,0,-8,0,nt,nt,nt,nt
CC1(C(=O)NCCc2ccccc2)Cc2c(-c3ccc(C(N)=O)cc3)ccnc2O1 (stereo not given),2,2,0,-8,-1,nt,nt,nt,nt
CC1(C(=O)OCC(=O)Nc2nc(-c3ccc(F)c(F)c3)cs2)CC1(Cl)Cl (stereo not given),-5,9.3*,2,21*,0,8,2,24*,16*
COc1ccc(-n2c(COc3ccccc3)nnc2SCC(=O)Nc2ccccc2-c2ccccc2)cc1,5,11*,5,20*,0,6,3,24*,13*
Cc1ccc(C(=O)NNC(=S)NC(=O)c2ccc(Cl)cc2)cc1,-4,12*,0,20*,0,1,1,13,7
C[C@@H]1C[C@H]2[C@@H](Cc3ccccc3)C(=O)N3[C@H](c4ccccc4)[C@H](C)C[C@H]3[C@@H](Cc3ccccc3)C(=O)N2[C@@H]1c1ccccc1,-1,5,0,10,1,nt,nt,nt,nt
Cc1ccc2nc(-c3ccc(N)cc3)sc2c1,-491,i,-313,i,11,nt,nt,nt,nt
